EPAC1 ag: agonists of human EPAC1; O95398; EPAC1 agonist qHTS, biochemical assay; response scale: 100% = response to 6.5 mM cAMP; Potency, µM (top dose mostly 154 µM), for inactives: at the highest dose activation, actives largely listed as activators; hit rate 0.073% among 360,000; also: nearly all actives have a fitted effect of over 60% in size
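Compounds were pinned as a concentration titration into mixtures of EPAC1 (100 nM), BODIPY-GDP-loaded Rap1B (250 nM) and GDP (50 uM). After 5 min at room temperature, fluorescence was followed for 30 min; activity was scaled to 6.5 mM cAMP.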
EPAC2 agonist: activates human EPAC2 exchange factor. Q8WZA2. EPAC2 activation, biochemical qHTS; response scale: 100% = 6.5 mM cAMP response. Potency, µM (doses to about 154 µM), for the others: at the highest dose activation, actives largely listed as activators. hit rate 0.079% among 360,000. AID 720711; also: nearly all actives have a fitted effect of over 50% in size
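Guanine nucleotide exchange by EPAC2 is measured as reduced fluorescence of BODIPY-GDP once it is released from 250 nM Rap1B. Plates are read kinetically for 30 min at room temperature; results are scaled to 6.5 mM cAMP.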
USP1 inh: inhibitors of human USP1/UAF1 deubiquitinase; recombinant USP1/UAF1, Ub-Rhodamine cleavage fluorescence; Potency, µM (series often up to 57.1 µM), inactives show at the highest dose activity change, negative = inhibition, actives largely listed as inhibitors; hit rate 0.23% among 390,000; also: % is scaled to controls: 0 for no effect and ±100 for the full control effect; nearly all actives have a fitted effect of over 60% in size
Target sequence (O94782 whole entry, looked up): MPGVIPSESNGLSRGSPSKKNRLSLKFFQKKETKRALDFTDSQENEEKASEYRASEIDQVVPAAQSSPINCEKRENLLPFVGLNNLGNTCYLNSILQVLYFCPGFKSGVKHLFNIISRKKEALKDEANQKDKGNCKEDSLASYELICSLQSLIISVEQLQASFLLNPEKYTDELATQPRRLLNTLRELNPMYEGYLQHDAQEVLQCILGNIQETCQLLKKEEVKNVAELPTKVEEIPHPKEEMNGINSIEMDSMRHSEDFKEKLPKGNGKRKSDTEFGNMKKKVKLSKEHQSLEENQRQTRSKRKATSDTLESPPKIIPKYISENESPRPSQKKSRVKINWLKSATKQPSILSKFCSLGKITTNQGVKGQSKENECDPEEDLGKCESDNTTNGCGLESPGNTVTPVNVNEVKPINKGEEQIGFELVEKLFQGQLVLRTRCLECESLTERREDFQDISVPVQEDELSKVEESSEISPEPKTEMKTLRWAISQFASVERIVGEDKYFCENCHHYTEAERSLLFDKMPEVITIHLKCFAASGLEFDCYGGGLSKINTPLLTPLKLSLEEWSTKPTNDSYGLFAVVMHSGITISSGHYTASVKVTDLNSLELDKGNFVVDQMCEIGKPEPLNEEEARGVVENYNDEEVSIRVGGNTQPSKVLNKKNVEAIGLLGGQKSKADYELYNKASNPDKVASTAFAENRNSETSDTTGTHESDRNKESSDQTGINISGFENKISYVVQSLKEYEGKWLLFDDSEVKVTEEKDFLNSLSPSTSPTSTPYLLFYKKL
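High-throughput fluorogenic screen: 1nM USP1/UAF1 complex, Ub-Rho substrate 150nM final, 50mM HEPES pH 7.8 with 0.5mM EDTA, 0.1 mg/ml BSA, 1mM TCEP and 0.01% Tween-20.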
EPAC2 antag: EPAC2 (human) antagonism. Q8WZA2. EPAC2 GEF exchange of Rap1B-BODIPY-GDP, fluorescence. Potency, µM (doses to about 114 µM), without a hit: at the top dose activity, negative = inhibition, usual class: inhibitors. hit rate 0.18% among 360,000. AID 720708; also: % is scaled to controls: 0 for no effect and ±100 for the full control effect; nearly all actives have a fitted effect of over 45% in size
EPAC1 antagonist: blocks human EPAC1 exchange factor | O95398 | EPAC1 GEF assay, Rap1b-BODIPY-GDP exchange fluorescence | Potency, µM (titrated, usually from 115 µM), without a hit: at the top dose activity change, negative = inhibition, most hits filed as inhibitors | hit rate 0.14% among 360,000 | AID 720709;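 also: plate controls were vehicle for no effect and positive control for full effect; nearly all actives have a fitted effect of over 50% in size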
* = called active by the depositor; ? = inconclusive; nt = no result given. Sampled rows, rich in hits. Any-hit rate of the full collection: about 0.44%. Calls follow the shape of the dose curve; as a rule, active = well fitted curve in the direction sought with a large enough effect; inconclusive = small, poorly fitted or top-dose-only effect, or another doubt; inactive = no such curve, though single readings can be large; an effect the other way counts as inactive or inconclusive. Potency is read from the fitted curve at half-maximal effect.

SMILES	EPAC1 ag	EPAC2 agonist	USP1 inh	EPAC2 antag	EPAC1 antagonist
COc1ccc(/C=C2\SC(=S)N(NS(=O)(=O)c3ccc(C)cc3)C2=O)c(OC)c1	-1%	-18%	-24%	-13%	?
O=C(O)c1ccccc1NS(=O)(=O)c1ccc(NN=Cc2cccc(Cl)c2)c([N+](=O)[O-])c1	-3%	-8%	?	?	50µM*
COc1ccc(/C=C2\SC(c3ccc(C)cc3)=NC2=O)cc1OC	4%	-20%	16µM*	7%	15%
Cc1cc(=O)[nH]c2nnc(SCc3ccccc3F)n12	nt	nt	-13%	nt	nt
O=C(NNc1cc(N2CCOCC2)nc(N2CCOCC2)n1)c1ccc(Cl)c(Cl)c1	1%	3%	-12%	-11%	7%
O=C(O)c1cccc(-c2ccc(/C=N/Nc3ccc([N+](=O)[O-])cc3)o2)c1	-6%	-8%	?	-14%	?
COCCN(C(=O)COC(=O)/C=C/c1cccc(C(F)(F)F)c1)c1c(N)n(CC(C)C)c(=O)[nH]c1=O	10%	2%	-20%	7%	3%
COc1ccc(CCCc2nnc(SCC(=O)Nc3cccc(C)c3)o2)cc1C	nt	nt	-18%	nt	nt
Cc1cc(C)cc(-n2c(SCC(=O)Nc3cccc(S(=O)(=O)NC4=NCCCCC4)c3)nc3ccccc3c2=O)c1	-4%	16%	-15%	9%	-1%
CCCCCCN1C[C@H](n2cc(C3CC3)nn2)[C@@H](O)C[C@@H]1c1ccc(OC)cc1	-15%	14%	-23%	-10%	-8%
CCOc1cccc(CNc2ccc(O)cc2)c1OCc1ccccc1Cl	15%	-15%	?	-8%	28µM*
CN(C)c1ccc(/C=C/c2nc3ccccc3c(=O)n2-c2ccc(C(=O)O)cc2)cc1	63µM*	-29%	?	-10%	164%
Cc1cc(C)nc(NS(=O)(=O)c2ccc(NC(=O)CN3C(=O)S/C(=C\c4ccccc4)C3=O)cc2)n1	6%	6%	?	-11%	79µM*
O=C(Cn1cnc2scc(-c3cccc([N+](=O)[O-])c3)c2c1=O)NCc1ccco1	1%	-5%	-9%	4%	56µM*
CCCCCc1c2c(cc(O)c1C(=O)O)OC(=O)c1cc(C(=O)CCCC)c(OC)cc1O2	-32%	4%	-24%	?	50µM*
Cc1ccc(N2C(=O)c3cccc4c(N)ccc(c34)C2=O)c2cccnc12	?	100µM*	25µM*	279%	113%
CCc1cccc(CC)c1NC(=S)NCC(c1cccnc1)N1CCOCC1 (stereo not drawn)	3%	-4%	-1%	6%	-5%
COc1ccc(C=NNc2ccc([N+](=O)[O-])cc2S(=O)(=O)Nc2ccccc2C(=O)O)cc1OC	-10%	-8%	-11%	-20%	50µM*
CCc1ccccc1N(C)C(=O)C1CCCN(c2ncnc3c2nc2n3CCCCC2)C1 (stereo not drawn)	nt	nt	-5%	nt	nt
CCCc1cc2c(cc1N(C)S(=O)(=O)c1ccccc1)OCO2	10%	9%	-7%	28µM*	-16%
Cc1ccccc1Nc1cc2ccccc2c(=O)[nH]1	11%	20%	1µM*	?	?
COc1cc(C)c(/C=C/C(C)=C/C=C/C(C)=C/C(=O)O)c(C)c1C	-8%	-8%	-33%	10µM*	?
Cc1ccc(NC2=C/C(=N/S(=O)(=O)c3cccs3)c3ccccc3C2=O)cc1	1%	-8%	?	6%	-15%
COc1ccc2cc(CNc3ccccc3)c(=O)n(CC(=O)Nc3ccc(C)cc3C)c2c1	nt	nt	19%	nt	nt
COC(=O)c1cc(S(=O)(=O)NCc2cc(OC)c(OC)c(OC)c2)cn1C	5%	2%	-25%	6%	-11%
C[C@@H]1CC=C[C@@H]2[C@H]1C(=O)N(Cc1ccccc1)[C@H]2c1cccc(Br)c1	-2%	2%	-13%	-6%	0%
COc1ccc(NC(=O)c2cccnc2NCCc2ccccc2)cc1	56µM*	32µM*	-15%	-4%	52%
Cc1nc2c3ccccc3nc(NNC(=O)CCC(=O)O)n2n1	nt	nt	-18%	nt	nt
